Mtb BioA inh = inhibitors of Mycobacterium tuberculosis BioA enzyme; purified M. tuberculosis BioA enzyme, plate reader; 360,000 compounds, 0.096% hits; inhibition, % at 9.99 µM; in the data active means inhibition above about 40%
Mtb FBA inh = Mtb fructose-bisphosphate aldolase inhibition; P9WQA3; purified M. tuberculosis FBA, fluorescence read-out; inhibition, % at 1 µM; 360,000 compounds, 2.3% hits; AID 588726;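 further: 0% = vehicle and 100% = reference inhibitor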
FadD28 binding = M. tuberculosis FadD28 bisubstrate binding inhibition | inhibition, % at 12.5 µM | FadD28 bisubstrate probe binding, fluorescence polarization | 360,000 compounds, 0.22% hits | AID 588549; in the data active means inhibition above about 8.5%, passing the limit was not always enough
GDH-TPI counter-1 = counter-screen for M. tuberculosis FBA inhibitors: GDH-TPI coupled enzymes; GDH-TPI coupled enzyme counterscreen, NADH absorbance; inhibition, % at 4.8 µM; 360,000 compounds, 1.2% hits; AID 588335; in the data active means inhibition above about 30%;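 further: 0% = DMSO wells and 100% = wells lacking the enzyme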
Rv3671c protease = inhibitors of M. tuberculosis serine protease Rv3671c; P9WHR9; inhibition, % at 5.96 µM; 320,000 compounds, 0.048% hits; in the data active means inhibition above about 38%;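 further: extracellular domain of Rv3671c used as enzyme; 0% = enzyme with DMSO and 100% = no enzyme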
Target sequence (P9WHR9 whole entry, looked up, the tested form may be a part): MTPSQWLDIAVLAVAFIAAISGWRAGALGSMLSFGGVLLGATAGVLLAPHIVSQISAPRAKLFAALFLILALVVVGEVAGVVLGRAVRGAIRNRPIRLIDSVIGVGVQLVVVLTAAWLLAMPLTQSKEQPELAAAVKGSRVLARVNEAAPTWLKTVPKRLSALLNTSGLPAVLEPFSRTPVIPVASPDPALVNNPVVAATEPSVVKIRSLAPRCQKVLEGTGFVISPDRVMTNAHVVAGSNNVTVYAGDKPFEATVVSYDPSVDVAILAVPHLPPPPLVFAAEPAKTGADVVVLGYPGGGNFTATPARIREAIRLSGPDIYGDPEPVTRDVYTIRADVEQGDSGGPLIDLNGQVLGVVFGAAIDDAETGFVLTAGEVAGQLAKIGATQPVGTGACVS
Mtb FBA inh conf = confirmation of M. tuberculosis fructose-bisphosphate aldolase inhibitors; shares compounds with Mtb FBA inh; purified M. tuberculosis FBA, fluorescence read-out; inhibition, % at 1 µM; 5,600 compounds, 78% hits; AID 651616;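 further: 0% = vehicle wells and 100% = reference inhibitor wells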
GDH-TPI counter-2 = GDH-TPI inhibition counter-screen for FBA inhibitors; GDH-TPI coupled enzyme counterscreen, fluorescence; inhibition, % at 1 µM; 5,600 compounds, 81% hits; shares compounds with Mtb FBA inh; in the data active means inhibition above about 10%
An asterisk follows results filed as active. This is a sample that favours compounds with a hit; in the whole collection about 3% have one here. Unless noted, no stated cut-off is given here; in the data, active means inhibition above about 27%; inactive means the rest.

O=C(O)C(Oc1ccc2c(c1)oc(=O)c1ccccc12)c1ccccc1 (stereo unspecified) was read as Mtb BioA inh -1, Mtb FBA inh 92*, FadD28 binding -10, GDH-TPI counter-1 9, Rv3671c protease 1, Mtb FBA inh conf 37* and GDH-TPI counter-2 30*.
For Nn1c(SCC(=O)Nc2ccc(Oc3ccccc3)cc2)nnc1C1CC1 the results were Mtb FBA inh -3, FadD28 binding -2, GDH-TPI counter-1 0 and Rv3671c protease -6.
Nc1nc2ccccc2[nH]1 was read as Mtb BioA inh 0, Mtb FBA inh 0 and GDH-TPI counter-1 -2.
Screening CC(=O)Nc1cccc(NC(=S)Nc2cccc3ccccc23)c1 returned Mtb BioA inh 1, Mtb FBA inh 3, FadD28 binding -3, GDH-TPI counter-1 1 and Rv3671c protease -1.
For CC1CCN(S(=O)(=O)c2cn(CC(=O)Nc3cccc(C#N)c3)cn2)CC1 the results were Mtb BioA inh -4, Mtb FBA inh 39*, FadD28 binding 0, GDH-TPI counter-1 17, Rv3671c protease 3, Mtb FBA inh conf 80* and GDH-TPI counter-2 65*.
For COc1ccc2cc(C(=O)C3CCCN(Cc4cccc(C)n4)C3)ccc2c1 (stereo unspecified) the results were Mtb BioA inh 0, Mtb FBA inh 29*, FadD28 binding -1, GDH-TPI counter-1 3, Rv3671c protease 1, Mtb FBA inh conf 47* and GDH-TPI counter-2 40*.
`CS(=O)(=O)Nc1ccc(-c2cnc3cccnn23)cc1` gave Mtb BioA inh -4, Mtb FBA inh 7, FadD28 binding -1 and GDH-TPI counter-1 14.
C=CCn1c(=O)c(C(=O)Nc2ccccc2C)c(O)c2ccccc21 was read as Mtb BioA inh 0, Mtb FBA inh -1, FadD28 binding -1 and GDH-TPI counter-1 18.
Screening CCCNC(=O)c1c(N)n(Cc2ccco2)c2nc3ccccc3nc12 returned Rv3671c protease 2.
For COc1cccc(-c2ccc(C#N)c(=O)[nH]2)c1 the results were Mtb FBA inh 111*, FadD28 binding 0, GDH-TPI counter-1 19, Rv3671c protease -6, Mtb FBA inh conf active and GDH-TPI counter-2 active.
`O=C(C[C@@H]1C=C[C@@H](NC(=O)c2ccccc2)[C@H](CO)O1)NCc1ccc(Oc2ccccc2)cc1` gave Mtb BioA inh -3.
COc1cccc(C2Nc3ccc4ccccc4c3C3=C2C(=O)CC(C)(C)C3)c1OCC(=O)O (stereo unspecified) was read as Mtb BioA inh -2, Mtb FBA inh 65*, FadD28 binding 0, GDH-TPI counter-1 9, Rv3671c protease 15, Mtb FBA inh conf 132* and GDH-TPI counter-2 114*.
O=c1cc(C=NNc2ccccc2)[nH]c(=O)[nH]1 was read as Mtb FBA inh -4, FadD28 binding -3 and GDH-TPI counter-1 22.
Screening O=C(NCCc1ccncc1)[C@@H]1[C@@H](CO)[C@@H]2Cn3c(ccc(-c4cccc(F)c4)c3=O)[C@H]1N2 returned Mtb BioA inh 4.
For CC(C)(C)c1ccc(C(=O)NCCc2ccccc2)cc1 the results were Mtb BioA inh -6, Mtb FBA inh 27*, FadD28 binding -1, GDH-TPI counter-1 6, Rv3671c protease 14, Mtb FBA inh conf 111* and GDH-TPI counter-2 93*.
COc1ccc(NC(=O)N(C)C[C@@H]2Oc3ccc(NC(=O)Nc4ccccc4)cc3C(=O)N([C@H](C)CO)C[C@@H]2C)cc1 was read as Mtb BioA inh 0.
Screening CCCN(C)C[C@@H]1OCCCC[C@@H](C)Oc2ccc(NC(=O)NC(C)C)cc2C(=O)N([C@H](C)CO)C[C@@H]1C returned Mtb BioA inh -5.
COc1cc(OC)c(C2=NOC(C(=O)Nc3ccc4c(c3)OCO4)C2)cc1Cl (stereo unspecified) was read as Mtb FBA inh 57*, FadD28 binding -3, GDH-TPI counter-1 1, Rv3671c protease 3, Mtb FBA inh conf 53* and GDH-TPI counter-2 42*.
`O=C(NCCC1=CCCCC1)c1ccc(Cl)c(S(=O)(=O)N2CCOCC2)c1` gave Mtb BioA inh -2, Mtb FBA inh -1, FadD28 binding 1, GDH-TPI counter-1 12 and Rv3671c protease 3.
COc1c(C)oc2cc(O)ccc2c1=O was read as Mtb FBA inh 87*, FadD28 binding -2, GDH-TPI counter-1 11, Rv3671c protease -8, Mtb FBA inh conf 58* and GDH-TPI counter-2 40*.
For Fc1ccc(-c2nc(-c3cccs3)[nH]c2-c2ccc(F)cc2)cc1 the results were Mtb BioA inh -1, Mtb FBA inh 50*, FadD28 binding -6, GDH-TPI counter-1 1, Rv3671c protease 13, Mtb FBA inh conf active and GDH-TPI counter-2 active.
`Cc1cccc(-n2nc(C)c3c(C(=O)O)cc(-c4cccs4)nc32)c1` gave Mtb FBA inh 62*, FadD28 binding -10, GDH-TPI counter-1 18, Rv3671c protease 2, Mtb FBA inh conf 149* and GDH-TPI counter-2 135*.
`Cc1cccc2nc(-c3cccnc3)c(Nc3ccccc3)n12` gave Mtb BioA inh 8, Mtb FBA inh 1, FadD28 binding -2, GDH-TPI counter-1 -2 and Rv3671c protease 6.
Screening CCOc1ccc(C(C(=O)NCC2CCCO2)N(C(=O)c2snc(C(N)=O)c2N)c2ccccc2F)cc1 (stereo unspecified) returned Mtb BioA inh 0, Mtb FBA inh 53*, FadD28 binding -3, GDH-TPI counter-1 13, Rv3671c protease 8, Mtb FBA inh conf 62* and GDH-TPI counter-2 51*.
Screening C[C@H]1CN([C@@H](C)CO)C(=O)c2cc(N(C)C)ccc2O[C@H]1CN(C)Cc1ccc(Oc2ccccc2)cc1 returned Mtb BioA inh -1.
`COC(=O)c1ccc(C(=O)Nc2ccc3nc(-c4ccncc4)[nH]c3c2)cc1` gave Mtb BioA inh -1, Mtb FBA inh -1, FadD28 binding -6, GDH-TPI counter-1 22 and Rv3671c protease -17.
CCCCN(CC)CCCNC(=O)c1cc2c(=O)[nH]c3ccccc3c2s1 was read as Mtb BioA inh -2, Mtb FBA inh 72*, FadD28 binding -4, GDH-TPI counter-1 26, Rv3671c protease -4, Mtb FBA inh conf 170* and GDH-TPI counter-2 153*.
Screening CO[C@H]1CC[C@@H]2CCN(C)C(=O)[C@@H](C)[C@H](OC)CN(C)C(=O)c3cccc(C#N)c3OC[C@@H]1O2 returned Mtb BioA inh -1.
For NC(=O)c1oc2ccc(Cl)cc2c1N the results were Mtb BioA inh 1, Mtb FBA inh 87*, FadD28 binding 0, GDH-TPI counter-1 5, Rv3671c protease -3, Mtb FBA inh conf 100* and GDH-TPI counter-2 69*.
Screening CCc1cnc(N2[C@H](C#N)[C@H](c3ccc(C#CC(C)C)cc3)[C@H]2CO)s1 returned Mtb BioA inh 2.

Bioassay records as filed in PubChem BioAssay.
